Screening results from PubChem BioAssay.
RORgamma inh: inhibitors of mouse ROR gamma transcriptional activity | P51450 | Potency, µM (doses to about 53.6 µM), actives largely listed as inhibitors | actives 5.4% (n = 310,000) | AID 2551 | Drosophila S2 Gal4-RORgamma UAS-luciferase reporter, 20 h; also: nearly all actives have a fitted effect of over 60% in size
Target sequence (P51450 whole entry, looked up, the tested form may be a part): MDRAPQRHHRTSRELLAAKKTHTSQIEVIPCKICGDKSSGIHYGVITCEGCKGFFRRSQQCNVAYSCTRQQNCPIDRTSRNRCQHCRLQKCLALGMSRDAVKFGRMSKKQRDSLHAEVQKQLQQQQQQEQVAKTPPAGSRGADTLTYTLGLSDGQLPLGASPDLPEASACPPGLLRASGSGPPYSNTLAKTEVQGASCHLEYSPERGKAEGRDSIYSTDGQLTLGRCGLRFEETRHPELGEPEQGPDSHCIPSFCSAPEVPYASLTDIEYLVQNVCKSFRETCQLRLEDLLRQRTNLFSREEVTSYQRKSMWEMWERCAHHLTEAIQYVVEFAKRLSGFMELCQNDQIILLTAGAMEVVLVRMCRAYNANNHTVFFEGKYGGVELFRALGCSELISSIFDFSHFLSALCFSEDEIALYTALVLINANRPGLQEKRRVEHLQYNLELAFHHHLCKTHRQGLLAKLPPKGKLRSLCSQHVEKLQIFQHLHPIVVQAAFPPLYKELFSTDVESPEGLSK
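Stably transfected Drosophila Schneider cells are the test system, with ROR gamma fused to Gal4 and luciferase under UAS control; luminescence is read after 20 hr of 700 uM copper sulfate induction at ambient temperature.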
Gal4-VP16 FLuc: Gal4-VP16 reporter inhibition counter-screen | Drosophila S2 Gal4-VP16 UAS-luciferase, luminescence, 20 h | Potency, µM (top dose mostly 53.6 µM), actives largely listed as inhibitors | actives 3.5% (n = 310,000) | AID 2546;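 also: Gal4-VP16 expression switched on by copper sulfate through the metallothionein promoter; nearly all actives have a fitted effect of over 50% in size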
DT40 TDP1 no CPT: qHTS for Inhibitors of human tyrosyl-DNA phosphodiesterase 1 (TDP1): qHTS in cells in absence of CPT; DT40 Tdp1-/- hTDP1 cells, no CPT, ATP luminescence, 48 h; Potency, µM (doses to about 46.2 µM), hits mostly inhibitors; actives 15% (n = 420,000); also: nearly all actives have a fitted effect of over 55% in size
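Readout: luminescence from CellTiter-Glo after 30 min in the dark at RT. Cells: DT40 Tdp1-/- with stable hTDP1, 400/well. Exposure: compounds alone, ≥48 hr, 37 °C.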
IL1B secr inh: inflammasome signaling inhibition, IL-1 beta readout; THP-1 LPS/ATP IL-1B secretion, AlphaLISA, 16 h; stronger effect = lower value; actives 4.7% (n = 360,000); activity change, % at 57.5 µM; in the data active = activity change below about -50%; inconclusive = mostly about -30% to -49%
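THP-1 cells pretreated 1 hr with compounds (up to 57.5 uM final), then stimulated with LPS (250 ng/mL final) plus ATP (1.25 mM final); secreted IL-1B measured by AlphaLISA after 16 hr, decreased signal indicating inhibition.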
ELG1 repair inh: ELG1-dependent DNA repair inhibition | HEK293T ELG1-luciferase reporter, luminescence, 16 h; DNA damage induced by 5-fluorouridine | Potency, µM (doses to about 46.1 µM), usual class: inhibitors | actives 2.3% (n = 330,000) | AID 504467; also: nearly all actives have a fitted effect of over 55% in size
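Quantitative HTS, concentration-response format. 2,000 cells/well co-treated with 5-fluorouridine and compound, 16 hr in 5% CO2 at 37 °C; ONE-Glo luminescence read after 30 min.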
DT40 TDP1 CPT: DT40-hTDP1 cell growth loss with CPT. chicken DT40 Tdp1-/-;hTDP1 cells + 20 nM CPT, ATP luminescence, 48 h. Potency, µM (titrated, usually from 46.2 µM), usual class: inhibitors. actives 12% (n = 420,000); also: nearly all actives have a fitted effect of over 55% in size
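Cell growth measured by CellTiter-Glo luminescence after a minimum 48 h, 37 C compound exposure with 20 nM CPT in Tdp1-knockout DT40 cells stably expressing hTDP1, seeded 400/well; qHTS titration format.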
A number is an active result; n = inactive; u = inconclusive; x = not tested or not shown; [ ] = dose if it differs, or a comment. Most compounds without a hit are left out; they make up all but 21% or so of the library. Unless noted, calls follow the shape of the dose curve; as a rule, active = well fitted curve in the direction sought with a large enough effect; inconclusive = small, poorly fitted or top-dose-only effect, or another doubt; inactive = no such curve, though single readings can be large; an effect the other way counts as inactive or inconclusive.

SMILES | RORgamma inh | Gal4-VP16 FLuc | DT40 TDP1 no CPT | IL1B secr inh | ELG1 repair inh | DT40 TDP1 CPT
CNC(=O)C1(C)CCN1C(=O)c1ccccc1CCc1ccccc1 (stereo unspecified) | x | x | n | n | x | n
CC(C)(C)c1ccc(C(=O)Nc2ccc(C=C(C#N)C#N)cc2)cc1 | 5µM | 5.6µM | 12µM | n | u | 16µM
CN(C)C(=S)N=c1ssc(=S)n1Cc1ccccc1 | x | x | 3.7µM | n | x | 2.6µM
COc1ccc(OC)c(NC(=O)c2cc3ccccc3cc2OC)c1 | u | n | u | u | n | n
COc1ccc(C(CNC(=O)c2cc(C)oc2C)N2CCOCC2)cc1 (stereo unspecified) | n | n | u | n | n | u
OCC1OC(c2ccc3c(c2)OCO3)C=CC1Oc1cc(Cl)cc(Cl)c1 (stereo unspecified) | n[10 µM] | n[10 µM] | x | x | x | x
CCOC(=O)N1CCC(NC(=O)c2ccc3c(c2)N=C(C)c2ccccc2S3)CC1 | n | n | u | n | n | u
COc1ccc(/C=C2\SC(=S)N(CCCC(=O)N3CCN(C)CC3)C2=O)cc1 | 7.1µM | u | u | -91 | n | u
Oc1ccc2c(c1)C1CCCC1(N1CCOCC1)O2 (stereo unspecified) | n[0.365 µM] | x | u | n | n | 23µM
Cc1cccc(NC(=O)CCc2c(C)nn(-c3ccc(N4CCOCC4)nn3)c2C)c1 | n | n | n | n | u | n
CCOC(=O)c1sc(-c2cccc(C(F)(F)F)c2)nc1O | n | n | 21µM | n | n | u
O=C(N/N=C/c1cccc([N+](=O)[O-])c1)c1cccs1 | n | u | n | n | u | n
COc1cccc(Nc2sc(C(=O)c3ccc(F)cc3)c(N)c2C(=O)NCc2ccc(Cl)cc2)c1 | x | x | 21µM | x | x | n
O=C(Nc1cccc(C(F)(F)F)c1)C1Cc2c(-c3ccccc3Oc3ccccc3)ccnc2O1 (stereo unspecified) | x | x | 16µM | n | x | 23µM
C=C[C@@]1(C)CC(=O)[C@]2(O)[C@@]3(C)[C@H](O)CCC(C)(C)[C@@H]3[C@H](O)[C@H](OC(C)=O)[C@@]2(C)O1 | n | n | x | x | x | x
O=C(O)c1ccc(N/N=C/C=C/c2ccccc2[N+](=O)[O-])cc1 | u | n | u | n | u | n
CC(=O)[C@H]1[C@H](C#N)CC2C3CC=C4C[C@@H](O)CCC4(C)C3CCC21C (stereo partly specified) | n | n | x | x | x | x
CC(=O)Oc1ccc(-c2ccc(C(=O)Nc3cccc(S(=O)(=O)N4CCOCC4)c3)cc2)cc1 | n | n | 16µM | -119 | u | 23µM
Cc1ccc(CSC2=Nc3ccccc3C3=NC(CC(=O)NC4CCCCC4)C(=O)N23)cc1 (stereo unspecified) | x | x | 1.2µM | x | x | 1.2µM
CN(C)c1ccc(/C=C/c2ccc3cc(N(C)C)ccc3n2)cc1 | x | x | u | x | x | 13µM
CC(=O)Nc1ccc(S(=O)(=O)NC(C)C(=O)OCC(=O)Nc2ccc(F)cc2Cl)cc1 (stereo unspecified) | x | x | n | n | x | n
CCOc1ccc(S(=O)(=O)NCCC(=O)NCc2ccncc2)cc1 | x | x | n | n | n | n
CCc1nc2ccc(C(=O)Nc3cccc(NS(C)(=O)=O)c3)cn2c1N(CCC(C)C)CCN(C)C | x | x | 18µM | u | x | 16µM
COc1ccc(C)cc1N(C(=O)c1ccccc1F)c1nc2ccccc2s1 | n | n | 18µM | n | n | u
O=C(Nc1ccc(F)cc1)Nc1sccc1-c1nc2ccccc2s1 | u | u | u | n | n | u
SMILES | RORgamma inh | Gal4-VP16 FLuc | DT40 TDP1 no CPT | IL1B secr inh | ELG1 repair inh | DT40 TDP1 CPT
COC(=O)c1ccc(OC)c(CN2CCCN(Cc3ccc(F)cc3)S2(=O)=O)c1 | n | n | u | n | 13µM | u
CCN1CCN(c2ccc(S(=O)(=O)N3CCCCC3)cc2NC(=O)/C=C/c2cc(OC)ccc2OC)CC1 | u | u | u | -98 | u | 16µM
O=[N+]([O-])c1cc(/C=N\Nc2nc(-c3ccccc3)cs2)ccc1O | u | n | 18.4µM | n | n | 14.6µM
CCCCCCn1c(SCCC)nc2c1c(=O)[nH]c(=O)n2C | n | n | 10µM | n | u | n
CCOC(=O)c1c(C)[nH]c(C)c1C(=O)CSc1nc2ccccc2c(=O)n1-c1ccc(CC)cc1 | u | n | 6.5µM | n | u | 12µM
Cc1ccc(NC(=O)C(c2ccc(Cl)cc2)N2CCCCC2)cc1 (stereo unspecified) | n | n | 13µM | n | n | 15µM
CC1(c2ccccc2)NC(=O)N(CC(=O)Nc2ccccc2C(=O)NC2CC2)C1=O (stereo unspecified) | n | n | n | n | n | n
CC1(C(=O)NS(=O)(=O)c2ccc(C#N)cc2)CCN1C(=O)Cc1cc(F)ccc1F (stereo unspecified) | x | x | n | n | x | n
Cn1nnnc1SCCNCc1ccccc1OCc1ccc(Cl)cc1 | u | n | 16µM | -89 | n | u
COc1cc2cc(CCCOC(=O)c3cccc(Br)c3)oc(=O)c2cc1OC | x | x | n | n | n | n
CCOc1c(Cl)cc(/C=N/NC(N)=S)cc1OC | 7.08µM | 15.8µM | 23.1µM | n | n | u
Cc1cccc(C)c1NCc1nnc(SCC(=O)Nc2nc(-c3ccccc3)cs2)n1-c1ccccc1 | n | n | 2.3µM | n | u | 2.1µM
C[C@@H]1CC2(OC[C@]3(C)O[C@H]23)O[C@H]2C[C@@]3(C)[C@@H]4CC[C@H]5C(C)(C)C(O[C@@H]6OC[C@@H](O)[C@H](O)[C@H]6O)CC[C@@]56C[C@@]46CC[C@]3(C)[C@@H]12 (stereo partly specified) | n | n | x | x | x | x
CCCOc1ccc(CN2C(=O)C(=O)c3cccc(C)c32)cc1 | x | x | 1.84µM | x | x | 1.3µM
O=C(Nc1ccc(F)c(Cl)c1)Nc1csc2ccccc12 | u | u | 3.7µM | -70 | n | 5.2µM
CNc1cc(F)nc(F)n1 | n | n | 16µM | n | n | 18µM
CCc1c(C)[nH]n(-c2nc(-c3ccccc3)cs2)c1=O | u | u | n | n | n | n
COc1ccc(C(=O)N2CCCC(c3nc(SCc4ccccn4)ncc3C)C2)cc1F (stereo unspecified) | x | x | 7.3µM | x | x | 9.2µM
COc1ccc(-c2cc(C(=O)NCc3cccc(Cl)c3)[nH]n2)c(C)c1 | x | x | u | n | x | u
Cn1cc([N+](=O)[O-])c(C(=O)Nc2ccc(Br)cn2)n1 | n | n | n | -87 | n | n
O=C(NCCCN1CCOCC1)c1cc(-c2ccc(F)cc2)nc2ccccc12 | x | x | n | n | n | u
O=C(NCc1ccc(F)cc1)c1ccc(Nc2nc3ccccc3n3nnnc23)cc1 | x | x | 14.6µM | x | x | 20.6µM
O=C(NC(=S)Nc1nc2c(ccc3ccccc32)s1)c1cccs1 | 2.51µM | 3.16µM | 14.6µM | n | n | u
C/C(=N\O)c1ccc2c(c1)OCCO2 | n | n | 3.66µM | n | n | n
CCOCCC(=O)Nc1ccc2c(c1)c(=O)n(C)n2-c1ccccc1F | x | x | n | n | x | n
CN(Cc1ccccc1)C(=O)c1nc[nH]c1C(=O)N1CCN(C(=O)OC(C)(C)C)CC1 | x | x | n | n | n | n
COc1ccc(Cl)cc1C(=O)NNC(=O)CNC(=O)c1ccco1 | x | x | n | n | n | n
CCn1c(=O)c(C(=O)NCc2ccc(OC)cc2)c(O)c2ccccc21 | n | u | 23µM | n | n | 23µM
